Laboratory results from PubChem BioAssay (Tox21).
Records with an inconclusive call do not appear. Active and inactive are the calls of the source. Unless noted, calls follow the shape of the dose curve; as a rule, active = well fitted curve in the direction sought with a large enough effect in the repeat runs; inconclusive = weak or mixed curves; inactive = no such curve, though single readings can be large; an effect the other way counts as inactive or inconclusive.

Experiments:
[1] = target: Thyrotropin receptor (Homo sapiens) (UniProt P16473); assay: qHTS assay to identify small molecule antagonists of the thyroid stimulating hormone receptor (TSHR) signaling pathway (AID 1259385; calls by dose curve; also: nearly all actives have a fitted effect of over 20% in size)
Sequence of Thyrotropin receptor (Homo sapiens) (P16473 whole entry, looked up): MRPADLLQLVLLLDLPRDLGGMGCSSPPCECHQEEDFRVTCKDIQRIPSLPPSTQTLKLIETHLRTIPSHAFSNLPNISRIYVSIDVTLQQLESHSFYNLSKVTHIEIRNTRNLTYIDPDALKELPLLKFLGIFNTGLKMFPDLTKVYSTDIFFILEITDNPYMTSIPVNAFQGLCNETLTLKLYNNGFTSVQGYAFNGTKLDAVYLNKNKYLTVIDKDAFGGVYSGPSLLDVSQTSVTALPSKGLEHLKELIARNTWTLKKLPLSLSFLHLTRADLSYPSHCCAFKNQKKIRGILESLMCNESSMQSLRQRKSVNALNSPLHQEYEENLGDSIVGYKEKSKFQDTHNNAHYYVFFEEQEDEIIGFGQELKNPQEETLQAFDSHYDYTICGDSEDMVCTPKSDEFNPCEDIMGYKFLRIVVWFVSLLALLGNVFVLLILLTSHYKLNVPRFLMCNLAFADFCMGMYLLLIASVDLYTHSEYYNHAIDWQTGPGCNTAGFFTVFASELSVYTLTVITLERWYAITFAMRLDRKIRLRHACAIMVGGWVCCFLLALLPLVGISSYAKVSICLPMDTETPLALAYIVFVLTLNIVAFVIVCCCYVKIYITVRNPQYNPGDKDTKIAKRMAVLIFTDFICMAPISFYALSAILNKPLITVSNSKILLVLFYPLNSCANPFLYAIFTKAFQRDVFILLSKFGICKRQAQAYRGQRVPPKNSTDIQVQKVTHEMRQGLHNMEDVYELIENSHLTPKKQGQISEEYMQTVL
Method in brief: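 TSHR-HEK293 cells were plated and held 18 h at 37C/5% CO2, then given compound plus Ro20-1724 and stimulated with TSH at 1.5 ng/mL final. After 30 min at room temperature, cAMP was detected with cAMP-d2/anti-cAMP-cryptate (1 h) by fluorescence.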

[2] = qHTS assay to identify small molecule agonists of the estrogen receptor alpha (ER-alpha) signaling pathway in the presence of an antagonist - cell viability counter screen (AID 1259386);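 also: cells exposed to compounds for 22 h at 37 °C before the viability read; nearly all actives have a fitted effect of over 30% in size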; also: potency is read from the fitted curve at half-maximal effect
Method in brief: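 Cell viability in VM7Luc4E2 cells (endogenous full-length ER-alpha) measured by CellTiter-Fluor fluorescence in the same wells as the luciferase screen. Cells pre-cultured 5 days in charcoal-stripped serum, then treated 22 h with compounds at 15 concentrations plus 10.0nM ICI-182,780.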

[3] = target: Progesterone receptor (Homo sapiens) (UniProt P06401); assay: qHTS assay to identify small molecule agonists of the progesterone receptor (PR) signaling pathway (AID 1346784; calls by dose curve; also: nearly all actives have a fitted effect of over 30% in size)
Sequence of Progesterone receptor (Homo sapiens) (P06401 whole entry, looked up): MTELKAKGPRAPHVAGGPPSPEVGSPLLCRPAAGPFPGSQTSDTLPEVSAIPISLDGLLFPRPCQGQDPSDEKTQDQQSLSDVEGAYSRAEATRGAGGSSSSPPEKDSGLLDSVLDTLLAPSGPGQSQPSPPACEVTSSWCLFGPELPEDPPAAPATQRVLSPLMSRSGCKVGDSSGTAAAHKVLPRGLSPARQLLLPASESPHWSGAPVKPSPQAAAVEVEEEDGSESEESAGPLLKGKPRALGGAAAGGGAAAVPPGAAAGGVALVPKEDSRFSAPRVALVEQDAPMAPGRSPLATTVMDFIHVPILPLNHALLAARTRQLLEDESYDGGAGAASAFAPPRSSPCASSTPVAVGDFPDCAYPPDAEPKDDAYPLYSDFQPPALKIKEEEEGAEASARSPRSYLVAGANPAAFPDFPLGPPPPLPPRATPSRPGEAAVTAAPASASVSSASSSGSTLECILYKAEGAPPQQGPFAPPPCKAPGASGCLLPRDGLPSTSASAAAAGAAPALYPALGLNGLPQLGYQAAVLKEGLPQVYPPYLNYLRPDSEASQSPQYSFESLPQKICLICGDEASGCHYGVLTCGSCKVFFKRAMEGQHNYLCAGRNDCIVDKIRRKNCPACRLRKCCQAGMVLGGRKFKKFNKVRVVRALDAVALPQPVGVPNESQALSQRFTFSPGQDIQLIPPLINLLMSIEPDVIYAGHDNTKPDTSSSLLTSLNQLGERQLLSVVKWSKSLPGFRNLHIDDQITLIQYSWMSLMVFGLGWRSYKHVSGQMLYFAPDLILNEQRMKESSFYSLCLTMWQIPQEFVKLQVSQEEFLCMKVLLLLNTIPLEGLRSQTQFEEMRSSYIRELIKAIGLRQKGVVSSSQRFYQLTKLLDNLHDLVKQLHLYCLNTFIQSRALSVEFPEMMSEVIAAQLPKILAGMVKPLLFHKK
Method in brief: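 PR-UAS-bla HEK 293T cells carrying a UAS-driven beta-lactamase reporter were seeded in medium with 2% charcoal-stripped FBS, preincubated 6 hr at 37C, then exposed to compounds in DMSO for 16 hr; agonism was read by LiveBLAzer B/G FRET fluorescence.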

[4] = qHTS assay to identify small molecule agonists of the progesterone receptor (PR) signaling pathway - cell viability counter screen (AID 1346799; calls by dose curve; also: nearly all actives have a fitted effect of over 45% in size; also: potency is read from the fitted curve at half-maximal effect)
Method in brief: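 PR-UAS-bla HEK293T cells, 3,000 per well in medium with 2% charcoal-stripped FBS, were preincubated 6 hr at 37C, then exposed to compounds for 16 hr; viability was read as CellTiter-Glo luminescence after 30 min at room temperature.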

[5] = qHTS assay to identify small molecule antagonists of the TGF-beta/Smad signaling pathway - cell viability counter screen (AID 1346824); also: nearly all actives have a fitted effect of over 50% in size
Method in brief: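 SBE-bla HEK 293T cells were plated overnight at 37 C, then given compounds in DMSO plus TGF-beta1 (added as 0.25 ng/mL solution) for 5 hr. After the bla read, CellTiter-Glo was added to the same wells and luminescence read after 30 min at room temperature.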

[6] = qHTS assay to identify small molecule agonists of the TGF-beta/Smad signaling pathway - cell viability counter screen (AID 1346829); also: top concentration of the series differs between compounds; nearly all actives have a fitted effect of over 45% in size
Method in brief: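 Compound-treated SBE-bla HEK 293T cells (5 hr, 37 C) were assessed for viability with CellTiter-Glo in parallel with the reporter read.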

[7] = qHTS assay to identify small molecule agonists of the TGF-beta/Smad signaling pathway (AID 1346859; active = well fitted activation curve with a large enough effect in the signal ratio in the repeat runs, not every such curve was filed as active; the % refers to the signal ratio; also: series mostly up to about 77 µM)
Method in brief: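 HEK 293T cells stably carrying a beta-lactamase reporter driven by the Smad binding element were seeded overnight, exposed to DMSO-dissolved compounds for 5 hr at 37 C, 5% CO2, then loaded with FRET substrate for 2 hr at room temperature.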

[8] = target: Thyrotropin-releasing hormone receptor (Homo sapiens) (UniProt P34981); assay: qHTS assay to identify small molecule antagonists of the thyrotropin-releasing hormone receptor (TRHR) signaling pathway (AID 1346877; active = well fitted inhibition curve with a large enough effect in the repeat runs, not every such curve was filed as active; also: series mostly up to about 51 µM)
Sequence of Thyrotropin-releasing hormone receptor (Homo sapiens) (P34981 whole entry, looked up): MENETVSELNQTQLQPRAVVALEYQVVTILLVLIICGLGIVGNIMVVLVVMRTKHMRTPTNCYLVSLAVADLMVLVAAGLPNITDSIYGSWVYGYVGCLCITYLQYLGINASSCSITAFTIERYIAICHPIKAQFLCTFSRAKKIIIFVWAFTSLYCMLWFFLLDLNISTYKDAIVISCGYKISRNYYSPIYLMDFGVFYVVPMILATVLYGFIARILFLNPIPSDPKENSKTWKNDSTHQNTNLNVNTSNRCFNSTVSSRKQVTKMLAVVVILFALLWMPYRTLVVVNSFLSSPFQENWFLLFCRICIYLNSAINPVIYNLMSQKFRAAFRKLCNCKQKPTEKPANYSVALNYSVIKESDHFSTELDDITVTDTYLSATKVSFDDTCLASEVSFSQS
Method in brief: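 TRHR-expressing HEK293 cells loaded with calcium dye for 2 h at 37 C; compounds pre-incubated 5 min at room temperature before TRH challenge at 1 nM final. Intracellular calcium fluorescence read kinetically for 3 min; 15 concentrations in triplicate.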

[9] = qHTS assay to identify small molecule antagonists of the progesterone receptor (PR) signaling pathway - cell viability counter screen (AID 1346798); also: nearly all actives have a fitted effect of over 50% in size; also: potency is read from the fitted curve at half-maximal effect
Method in brief: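 PR-UAS-bla HEK293T cells in medium with 2% charcoal-stripped FBS were treated with compounds plus R5020 for 16 hr at 37C. Cell viability was then read by CellTiter-Glo luminescence after 30 min at room temperature in the same wells.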

[10] = target: Progesterone receptor (Homo sapiens) (UniProt P06401); assay: qHTS assay to identify small molecule antagonists of the progesterone receptor (PR) signaling pathway (AID 1346795; active = well fitted inhibition curve with a large enough effect in the signal ratio in the repeat runs, not every such curve was filed as active; the % refers to the signal ratio)
Method in brief: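 PR-UAS-bla HEK293T cells carrying a UAS-driven beta-lactamase reporter were plated in medium with 2% charcoal-stripped FBS and rested 6 hr at 37C. Compounds were added with 1 nM R5020 (final) for 16 hr, then FRET substrate loaded 2 hr at room temperature.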

Measured: Potency

CC(C)CC(C)(C)C
active: [4] 31.8 µM
not listed: [9] | [10]
inactive: all other assays above

CC(C)C[C@H](NC(=O)[C@H](Cc1ccccc1)NC(=O)c1cnccn1)B(O)O
active: [2] 0.841 µM
not listed: [5] | [10]
inactive: all other assays above

OCC(O)c1ccccc1 (stereo unspecified)
active: [9] 19.3 µM
not listed: [4] | [10]
inactive: all other assays above

CCOC(=O)CC(O)(CC(=O)OCC)C(=O)OCC
inactive: [1] | [2] | [3] | [9] | [6] | [7]

O=C1CCCN1CCO
not listed: [4] | [9] | [10]
inactive: all other assays above

COC(=O)c1cc(Cl)ccc1[N+](=O)[O-]
not listed: [4] | [9]
inactive: all other assays above

C/C(=C\C(C)CC(C)CC(C)C)C1CC(=O)OC1=O (stereo unspecified)
inactive: [1] | [2] | [3] | [6] | [7] | [8]

CCOc1cc(OCC)c(C(C)=O)cc1OCC
active: [2] 21.3 µM
not listed: [9] | [10]
inactive: all other assays above

O=S(=O)(O)c1cc(Cl)c(Cl)cc1Cl
active: [9] 30.6 µM | [4] 30.6 µM
inactive: [1] | [2] | [3] | [6] | [8]

O=C(O)c1c2ccccc2cc2ccccc12
not listed: [5] | [9] | [10]
inactive: all other assays above

Cc1ccc(NC=O)c(C)c1
not listed: [4] | [7] | [9]
inactive: all other assays above

N#Cc1ccc(CC(=O)c2cccc(C(F)(F)F)c2)cc1
not listed: [4] | [5] | [10]
inactive: all other assays above

COc1cccc([C@H](O)C2CCN(CCc3ccc(F)cc3)CC2)c1OC
not listed: [4] | [7] | [9]
inactive: all other assays above

CC(C)CCCCCCCOC(=O)c1ccc(C(=O)OCCCCCCCC(C)C)c(C(=O)OCCCCCCCC(C)C)c1
inactive: [1] | [2] | [3] | [5] | [6] | [7]

CCc1ccc(C(=O)C(C)CN2CCCCC2)cc1 (stereo unspecified)
not listed: [4] | [5] | [9]
inactive: all other assays above

Cc1c(Cl)cccc1Nc1ccccc1C(=O)O
not listed: [4] | [7] | [10]
inactive: all other assays above

CC(C)CCCCCOC(=O)CS
not listed: [10]
inactive: all other assays above

CCc1ccc2c(c1)C(=O)c1ccccc1C2=O
not listed: [10]
inactive: all other assays above

CC(=O)S[C@H](C(=O)N[C@H]1Cc2ccccc2[C@H]2CCC[C@@H](C(=O)O)N2C1=O)C(C)C
not listed: [10]
inactive: all other assays above

FC(F)(Cl)C(F)(Cl)Cl
not listed: [5] | [10]
inactive: all other assays above

CC(C)=CCC/C(C)=C/C=N/O
not listed: [4] | [9] | [10]
inactive: all other assays above

CCCCCCOC(=O)c1ccccc1
active: [9] 15.4 µM | [4] 17.2 µM
not listed: [5] | [10]
inactive: all other assays above

C[C@H]1C[C@H]2[C@@H]3CCC4=CC(=O)C=C[C@]4(C)[C@@]3(F)[C@@H](O)C[C@]2(C)[C@@]1(O)C(=O)COP(=O)(O)O
not listed: [10]
inactive: all other assays above

C=Cc1ccc(C=C)cc1
not listed: [9] | [10]
inactive: all other assays above

O=C(OCCN1CCOCC1)c1cccnc1Nc1cccc(C(F)(F)F)c1
not listed: [10]
inactive: all other assays above

CC1(COc2ccc(CC3SC(=O)NC3=O)cc2)CCCCC1 (stereo unspecified)
not listed: [4] | [9] | [10]
inactive: all other assays above

CCOc1ccc2c(c1)C(C)CC(C)(C)N2 (stereo unspecified)
not listed: [10]
inactive: all other assays above
